# Data as given in PubChem BioAssay (NCI).
# This is part of a sample that, as a whole, favours compounds with a hit. Of some 83,000 tested, about 20% had one in any assay.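 Note: values are percent growth. 100 is the growth of untreated cells, values between 100 and 0 indicate rising inhibition; between -100 and 0 indicates cell death.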 Values without a mark were called inactive. The source made the active and inactive calls. Rule for the calls: active = growth percent below 10; inactive = the rest.
# Columns and labels:
# Experiment in all cases: NCI-60 one-dose screen, 48 h (100 = growth as untreated, 0 = no growth, -100 = all killed)
# Details in all cases: 10 µM unless noted
# [1] = tested on: DU-145 prostate
# [2] = tested on: K-562 leukemia
# [3] = tested on: MALME-3M melanoma
# [4] = tested on: MDA-MB-231 breast
# [5] = tested on: RXF 393 renal
# [6] = tested on: SF-268 CNS
# [7] = tested on: SF-295 CNS
# [8] = tested on: SF-539 CNS
# [9] = tested on: UACC-257 melanoma
# [10] = tested on: M14 melanoma
# [11] = tested on: HCT-15 colon
# [12] = tested on: HT29 colon
# [13] = tested on: SNB-75 CNS
# [14] = tested on: SNB-19 CNS
# [15] = tested on: U251 CNS
# [16] = tested on: SK-MEL-5 melanoma
# [17] = tested on: LOX IMVI melanoma
# [18] = tested on: SK-MEL-28 melanoma
# [19] = tested on: UACC-62 melanoma
# [20] = tested on: PC-3 prostate
SMILES,growth [1] [%],growth [2] [%],growth [3] [%],growth [4],growth [5] [%],growth [6] [%],growth [7] [%],growth [8],growth [9] [%],growth [10] [%],growth [11] [%],growth [12] [%],growth [13] [%],growth [14] [%],growth [15] [%],growth [16] [%],growth [17],growth [18] [%],growth [19] [%],growth [20]
Cc1nc2cc(Nc3nc(Nc4ccc(F)cc4)nc(-c4ccc(Cl)cc4)n3)ccc2n1Cc1ccccc1,81.4,33.6,72.5,66%,68.5,54.9,90.4,92.6%,68.9,58.3,64.4,55.8,65.2,83.4,69.7,83.4,76.6%,92.6,–,–
CCCN(CCC)c1ccc(/C=C/c2ccc3cc(OCC)ccc3n2)cc1,91.6,72.9,88,109%,81.6,90.7,91.9,90.7%,84.3,86.4,78.6,66.7,98.6,90,74.9,78.3,97.6%,64.8,86.6,–
O=C(O)CCN1CCN(c2cccc(Cl)c2)CC1,118,99.8,107,116%,105,117,87.4,89.1%,94.6,109,100,99.8,84,103,–,102,110%,108,104,101%
COc1ccc(C(=O)COc2cccc(/C=C3\CSc4ccc(C)cc4C3=O)c2)cc1,109,29.3,98.2,79.4%,71.1,104,102,103%,95.5,93.8,84.8,101,95,97,97,88.2,74.2%,120,75.2,–
Cc1ccc2c(N/N=C\c3ccco3)cc(C)nc2n1,59.6,37.2,90.7,68.9%,63.7,77.5,69.5,72%,76.5,34.6,36.6,26.6,85.5,87.4,–,94.8,46.5%,80.5,51.1,70.5%
O=C(Nc1ccc(F)cc1)c1ccc(C(=O)Nc2ccc(F)cc2)cc1,112,98.7,101,102%,105,107,91.1,89.9%,101,105,89.1,97.7,84.1,106,–,99.9,103%,98.6,107,99.6%
COc1cc(-c2nc(SC(C)C)nc(Nc3cccc(C)c3)c2C#N)cc(OC)c1OC,109,99.5,108,99.2%,127,107,101,107%,98.9,108,103,98.7,109,103,106,102,97.2%,107,95.2,–
CSc1ccc(OC(C)=O)cc1C,94,114,95.5,113%,98.5,94.3,97.7,98.5%,97.6,101,95,104,94.3,109,–,98.8,95.5%,110,98.1,96.6%
CCCCCCCC/C=C\CCCCCCCCOc1cccc(CC(=O)NCC[N+]2(C)CCCC2)c1,92.7,60.2,88.9,81.6%,13,65.5,96.4,98.8%,98.9,89.2,98.7,38.5,53.3,62.6,53.5,94.1,87%,98.6,71.7,–
CC1(C)N=C(N)N=C(N)N1c1cccc(OCCOc2cccc([N+](=O)[O-])c2)c1,45.1,17.9,48.2,65%,73.2,22.9,68.1,26.1%,48.3,64.1,89.5,15.4,51.8,53.9,–,70.5,20.1%,56,39.6,17.8%
COc1ccc(-c2c3c(N)c4c(nc3nc3c2c(C)nn3-c2ccccc2)CCCCC4)cc1,91.6,24.5,101,105%,106,94.5,85,93.9%,93.9,88.9,73.9,41.4,79.8,93.7,–,90.6,90.6%,98,98,70.4%
Cc1nc2cc(Nc3nc(NCCO)nc(Nc4ccc(F)cc4)n3)ccc2n1Cc1ccccc1,88.5,19.2,105,80.3%,90.2,92.2,86.4,94.4%,98.8,93,100,71.9,102,100,86.3,80.3,81.9%,108,–,–
O=C1OCC2=C1C(c1ccc3c(c1)OCO3)CC(=O)N2c1cccc(Cl)c1 (stereo not given),107,102,88.4,101%,96.5,110,96,104%,104,121,101,97.5,80.7,93,99.9,–,98%,101,102,–
Brc1ccc(SCN(CSc2ccc(Br)cc2)Cc2ccccc2)cc1,96.8,81.5,104,39.8%,89.9,45.4,52.3,49.8%,93.1,73.7,78.8,78.9,66.4,84.2,–,91.2,-15.5% (active),101,92,26.4%
O=C1C(Br)=C(c2ccccc2)C(=O)C(Br)=C1c1ccccc1,105,76.2,114,94.6%,102,102,97.9,98.6%,96.2,104,85.7,110,78,93.6,–,98.5,97.5%,107,83.1,91.5%
Cc1cc(Cl)c2c(Cl)ccc(Cl)c2n1,112,97.6,105,119%,118,99.1,96.9,97.5%,102,101,95.4,102,95.5,107,–,102,103%,113,105,96.3%
CC(C)(C)CC(C)(C)N(CSc1ccc(Cl)cc1)CSc1ccc(Cl)cc1,73.8,34.8,82.1,0.954% (active),66.2,31.5,27.2,6.24% (active),63,48.3,53.3,57.7,49.6,67.5,–,54.2,-34.6% (active),76.7,57.9,2.25% (active)
